From PubChem BioAssay come the findings set out here.

What is called inhibition is the change of the read-out against control, counted positive when it falls.

A short description of assay [1]: inhibitors of TNFa-induced NFkB p65 translocation, primary screen, imaging, HUVEC, MLSMR starter and 10KST1 sets (AID 438;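 active means inhibition above 20% together with a positive visual image hit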;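 further: compound added about 3h40 before a 20 min TNFalpha stimulation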;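 on inhibition: signal is the nuclear over cytoplasmic p65 intensity ratio per well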). The conditions noted are these: HUVEC TNFa-induced p65 nuclear translocation; cell count: measured here: nuclei count (cytotoxicity indicator), at 2.08 µM; inhibition: at 2 µM, stronger effect = higher value, 0% TNFa-plus-vehicle, 100% no-TNFa wells.
Assay [2] is described as follows: reduction of polyQ htt aggregates in cells – imaging, exon1htt(103Q)mCFP cells, high-content imaging, primary screen (AID 483;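 active means visual image review flags a hit and inhibition of aggregation exceeds 20%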;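 further: compound exposure lasted 3 days before fixation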;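 on nuclei count: percent of the per-plate median nuclei count of sample wells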). The conditions noted are these: exon1htt(103Q)mCFP cell line, aggregate imaging, at 2 µM; inhibition of aggregation: stronger effect = higher value; nuclei count: measured here: cell count, toxicity.
The nature of assay [3]: endothelial E-selectin expression blockers – imaging, HUVEC, immunofluorescence, MLSMR starter and 10KST1 sets, primary screen (AID 487;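 active means visually confirmed hit in the image check and inhibition above 20%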;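 on inhibition: signal is fraction of cell area covered by stained E-selectin grains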;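 on nuclei count: 100% = median nuclei count of all wells on the same plate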). To be noted: HUVEC TNFalpha-induced E-selectin immunofluorescence imaging, at 2 µM; inhibition: stronger effect = higher value; nuclei count: measured here: cell number, toxicity.
A short description of assay [4]: Primary imaging screen for DUSP6 inhibitors that restore phospho-Erk in transfected HeLa cells, chemical complementation (AID 609;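 active means compounds giving at least 50% inhibition in the cell-based MKP-3 phosphatase rescue imaging test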;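 on inhibition: phospho-Erk level distribution per well compared with pooled transfected vehicle control wells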). The conditions noted are these: HeLa MKP-3 transfected, phospho-Erk imaging KS statistic, at 10 µM, cells stimulated with TPA for 15 min.
Assay [5] deals with Dual specificity protein phosphatase 6 (Homo sapiens) (UniProt Q16828). The description is as above. The conditions noted are these: HeLa MKP-3 transfected, phospho-Erk imaging KS statistic; at 10 µM; stronger effect = higher value; cells stimulated with TPA for 15 min.
Assay [6] concerns the target Voltage-gated potassium channel subunit beta-2 (Rattus norvegicus) (UniProt P62483). Nature of the assay: inhibitors of rat Kvbeta2 reductase activity – biochemical, NADPH fluorescence, primary screen (AID 622;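 active means fluorescence slope higher than the sample average by over 3 SD, cut at about -0.22 in these data, passing the limit was not always enough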;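 further: slope of raw intensity against log time taken from 70 to 1610 s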). To be noted: recombinant KvBeta, 4-cyanobenzaldehyde reduction, at 10 µM, stronger effect = higher value.
Assay [7] has the same target. Kind of assay: enhancers of rat Kvbeta2 NADPH turnover – biochemical, NADPH fluorescence, primary screen (AID 623;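 active means NADPH fluorescence slope more negative than the mean of all samples by about 3 SD, 99.7% confidence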;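 further: fluorescence intensity change per second fitted from 20 to 320 s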). To be noted: Recombinant KvBeta, NADPH fluorescence decrease slope, 10 min; at 10 µM; stronger effect = lower value.
Assay [8] concerns the target Alpha-2C adrenergic receptor (Homo sapiens) (UniProt P18825). Kind of assay: compounds altering alpha2C-coupled GIRK flux – cell-based, HEK293 alpha2C/GIRK1/2, thallium flux, primary screen (AID 624;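 active means fluorescence slope after compound addition differing from the mean of all screened samples at 99.7% confidence, in either direction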;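 further: slope of fluorescence ratio to pre-addition baseline per second over 15 to 24 s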). To be noted: thallium flux BTC fluorescence, at 10 µM, actives lie on both sides.
Assay [9] is described as follows: loss of swimming-algae plug formation – whole organism, Chlamydomonas reinhardtii, WT vs cilia-less mutant, absorbance, 96-well, primary screen (AID 463189).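 Further: 0% = wild type cc124 cells in DMSO and 100% = ciliumless bld1 mutant cells.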 To be noted: Chlamydomonas reinhardtii gravitaxis, OD600 absorbance, 2 days; at 10 µM; stronger effect = higher value.
A short description of assay [10]: blockers of RIG-like receptor reporter activation – cell-based, Sendai virus stimulus, luciferase, 10K MLSCN set, TLR/RLR signaling modifier project, primary screen (AID 602276;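 active means inhibition at or above 50% at 10 µM; inactive means inhibition below 50%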;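 further: firefly luciferase from ISG56 promoter only with Renilla not read in this screen; 0% = Sendai virus plus DMSO and 100% = medium plus DMSO without virus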). To be noted: HEK293 RL24 IRF3 luciferase reporter, at 10 µM, stronger effect = higher value. For orientation: A reporter such as luciferase makes a cellular process visible.
Assay [11] is described as follows: TLR3 IRF3 reporter activation blockers – cell-based, poly I:C stimulus, luciferase, 10K MLSCN set, primary screen (AID 602277;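 active means inhibition of the reporter signal at or above 50%; inactive means inhibition below 50%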). The conditions noted are these: HEK293-TLR3 RL24 IRF3 luciferase reporter, at 10 µM, stronger effect = higher value.
The target in assay [12] is Muscarinic acetylcholine receptor M4 (Homo sapiens) (UniProt P08173). Kind of assay: M4-linked GIRK flux change, two-sided – cell-based, HEK293 M4/GIRK, thallium flux, BTC-AM, M4 allosteric agonist project, primary screen (AID 625;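 active means fluorescence slope after compound addition differing from the mean of all tested samples at 99.7% confidence, mostly higher but some lower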;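 further: thallium influx through GIRK channels coupled to M4 in HEK293 cells with BTC-AM dye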). To be noted: at 10 µM, actives lie on both sides.
Assay [13] in a line: inhibitors of larval lipid processing in zebrafish, primary screen, whole organism, PED6 fluorescence, gall bladder and intestine (AID 686;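 active means a full or partial loss of lipid-probe fluorescence in the fish gall bladder, intestine or both, judged by eye; inactive means no fluorescence loss, or compound toxic to the fish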;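 further: larvae 5 to 7 days old with five fish per well; signal comes from phospholipase A2 cleavage of quenched PED6 carried via bile; overnight exposure to compound and PED6 before scoring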). The conditions noted are these: Zebrafish larvae PED6 lipid processing, fluorescence scoring; screened at 20 µM (by protocol).
Setting [14] is: measured here: cell density z-score.
Where [15] appears, read: measured here: nuclear c-Myc green intensity z-score.
Where [16] appears, read: measured here: nuclear pErk red intensity z-score, stronger effect = higher value.

“And” between values parts separate entries of the source, which are not always exact repeats. Equal values may be shown once. The source made the active and inactive calls.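 How the source made its calls, unless noted: active means inhibition at or above 50% relative to wild type and mutant plate controls; inactive means inhibition below 50%.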

Chain of Voltage-gated potassium channel subunit beta-2 (Rattus norvegicus) (P62483 whole entry, looked up): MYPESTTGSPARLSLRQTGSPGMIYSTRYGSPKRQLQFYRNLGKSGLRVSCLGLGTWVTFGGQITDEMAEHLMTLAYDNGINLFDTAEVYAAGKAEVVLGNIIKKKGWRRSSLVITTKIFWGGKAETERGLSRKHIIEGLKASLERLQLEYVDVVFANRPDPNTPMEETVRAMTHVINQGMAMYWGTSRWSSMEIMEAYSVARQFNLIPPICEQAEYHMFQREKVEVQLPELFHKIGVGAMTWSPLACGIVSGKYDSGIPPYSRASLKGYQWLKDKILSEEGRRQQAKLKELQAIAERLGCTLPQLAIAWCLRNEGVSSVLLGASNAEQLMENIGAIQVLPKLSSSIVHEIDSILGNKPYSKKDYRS
Chain of Muscarinic acetylcholine receptor M4 (Homo sapiens) (P08173 whole entry, looked up): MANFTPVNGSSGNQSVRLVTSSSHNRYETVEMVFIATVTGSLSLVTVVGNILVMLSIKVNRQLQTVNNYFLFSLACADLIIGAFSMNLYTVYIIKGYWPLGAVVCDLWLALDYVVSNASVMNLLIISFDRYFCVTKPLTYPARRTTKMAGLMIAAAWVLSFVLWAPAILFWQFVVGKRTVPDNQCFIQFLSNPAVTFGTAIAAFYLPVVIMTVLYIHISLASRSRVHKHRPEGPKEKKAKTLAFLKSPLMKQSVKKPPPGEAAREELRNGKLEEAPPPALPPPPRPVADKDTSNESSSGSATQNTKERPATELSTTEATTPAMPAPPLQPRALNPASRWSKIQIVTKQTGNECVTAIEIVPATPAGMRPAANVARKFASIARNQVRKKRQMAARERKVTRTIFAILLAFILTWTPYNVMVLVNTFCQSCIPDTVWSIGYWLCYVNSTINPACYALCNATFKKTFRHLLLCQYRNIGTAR
Chain of Alpha-2C adrenergic receptor (Homo sapiens) (P18825 whole entry, looked up): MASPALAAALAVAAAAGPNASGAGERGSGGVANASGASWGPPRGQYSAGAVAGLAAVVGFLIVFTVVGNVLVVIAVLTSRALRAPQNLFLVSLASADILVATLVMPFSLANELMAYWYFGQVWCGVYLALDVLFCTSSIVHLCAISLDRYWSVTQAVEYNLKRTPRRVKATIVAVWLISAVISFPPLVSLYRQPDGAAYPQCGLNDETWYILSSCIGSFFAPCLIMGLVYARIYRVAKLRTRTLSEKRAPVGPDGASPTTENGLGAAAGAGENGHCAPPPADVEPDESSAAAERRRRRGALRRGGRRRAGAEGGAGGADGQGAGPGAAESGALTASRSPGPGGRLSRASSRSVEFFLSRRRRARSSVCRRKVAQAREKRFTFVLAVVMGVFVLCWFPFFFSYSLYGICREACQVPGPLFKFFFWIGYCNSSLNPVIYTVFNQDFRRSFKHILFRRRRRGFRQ
Chain of Dual specificity protein phosphatase 6 (Homo sapiens) (Q16828 whole entry, looked up): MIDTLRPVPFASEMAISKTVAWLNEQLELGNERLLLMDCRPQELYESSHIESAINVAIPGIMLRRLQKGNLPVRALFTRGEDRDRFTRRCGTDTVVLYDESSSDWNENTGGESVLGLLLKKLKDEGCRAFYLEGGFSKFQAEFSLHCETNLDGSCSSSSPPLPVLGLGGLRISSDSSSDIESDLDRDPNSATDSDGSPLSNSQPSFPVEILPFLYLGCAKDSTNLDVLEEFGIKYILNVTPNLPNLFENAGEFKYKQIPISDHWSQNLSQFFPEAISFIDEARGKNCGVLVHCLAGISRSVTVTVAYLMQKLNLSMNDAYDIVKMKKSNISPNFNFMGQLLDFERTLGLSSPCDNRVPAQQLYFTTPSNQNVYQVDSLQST

In the case of `COc1c2occc2c(OC)c2c(=O)cc(C)oc12`, the cell count in assay [1] amounted to 555. Moreover, the inhibition is -5.1% (inactive) in [1]; -78.7% (inactive) in assay [3]; 21.2% (inactive) in assay [5]; -3.66% (inactive) in assay [9]; 14.8% (inactive) in assay [10]; 36% (inactive) in assay [11]. Besides, in [2], the inhibition of aggregation was 13.1% (inactive). Also, the figures for the nuclei count in assay [2] and in [3] were 103% and 136%, respectively. In addition, the z-score was -0.618 in assay [4] (setting [14]), 0.0772 in [4] (setting [15]) and -0.0412 in assay [4] (setting [16]). Besides, the fluorescence slope in assay [6] is -0.445 (inactive). Moreover, the NADPH fluorescence slope in [7] is -4.4e-05 (inactive). In addition, the slope in assay [8] was 0.00425 (inactive).

As for `CNC(=O)CC(C(=O)O)c1ccc(OC(C)C)cc1` (centres undefined), the cell count in [1] is 649. In addition, the inhibition is -0.5% (inactive) in [1]; 21.1% (inactive) in [3]; -2.09% (inactive) in [5]; 2.81% (inactive) in [9]; 12.9% (inactive) in assay [10]; 19.4% (inactive) in assay [11]. Besides, the inhibition of aggregation in assay [2] is 26.1% (inactive). Further, the nuclei count in [2] worked out at 89.4%; in [3] it was 125%. Moreover, the z-score in assay [4] (setting [14]) was -0.892; in [4] (setting [15]), 0.826; in assay [4] (setting [16]), 1.07. For the same compound, the fluorescence slope in [6] was -0.454 (inactive); in assay [12], 0.00492 (inactive). Besides, the NADPH fluorescence slope in assay [7] is -4e-05 (inactive). For the same compound, the slope in [8] was 0.00593 (inactive). In [13], the result was inactive.

For `CCN(CC)CCCN1C(=O)C(=O)/C(=C(/O)c2ccccc2)C1c1ccccn1` (centres undefined), in [1], the cell count was determined as 528. In addition, the inhibition is -5.4% (inactive) in [1]; -45% (inactive) in assay [3]; 7.7% (inactive) in [5]; 8.25% (inactive) in [9]; 2.69% (inactive) in [10]; 1.93% (inactive) in assay [11]. In assay [2], the inhibition of aggregation is 5.1% (inactive). The nuclei count worked out at 104% in assay [2] and 121% in assay [3]. Moreover, the z-score was 0.55 in assay [4] (setting [14]), -1.39 in assay [4] (setting [15]) and -0.0355 in assay [4] (setting [16]). Besides, the fluorescence slope was -0.473 (inactive) in assay [6] and 0.00518 (inactive) in assay [12]. In assay [7], the NADPH fluorescence slope was -3.7e-05 (inactive). In addition, the slope in [8] was 0.00741 (inactive). Also, the outcome in [13] was inactive.

Turning to `Cc1cc(NCC2CCCO2)n2c(nc3ccccc32)c1C#N` (centres undefined), the cell count in assay [1] worked out at 481. The inhibition is -3.7% (inactive) in assay [1]; -9.7% (inactive) in [3]; 1.48% (inactive) in assay [5]; -17.8% (inactive) in assay [9]; 16.8% (inactive) in assay [10]; 15.3% (inactive) in assay [11]. Also, the inhibition of aggregation in assay [2] is 16.3% (inactive). Moreover, the nuclei count in assay [2] worked out at 95.7%; in assay [3] it was 113%. The values for the z-score in assay [4] (setting [14]), in [4] (setting [15]) and in [4] (setting [16]) were -1.71, 1 and 0.144, respectively. The values for the fluorescence slope in assay [6] and in assay [12] were -0.356 (inactive) and 0.00588 (inactive), respectively. Further, in assay [7], the NADPH fluorescence slope was -1.1e-05 (inactive). The slope in assay [8] was 0.00569 (inactive). Besides, the result in [13] was inactive.

In the case of `CC(CN1CCN(C)CC1)OC(=O)c1ccc(Cl)cc1Cl` (centres undefined), the cell count in [1] was 495. Besides, the inhibition in [1] is 2.7% (inactive); in assay [3], 5.7% (inactive); in assay [5], -0.624% (inactive); in assay [9], 136% (active); in assay [10], 11.3% (inactive); in [11], 23.1% (inactive). Also, in assay [2], the inhibition of aggregation was -4.3% (inactive). The nuclei count in assay [2] was found to be 89.3%; in [3], 93.6%. For the same compound, the results for the z-score in assay [4] (setting [14]), in [4] (setting [15]) and in assay [4] (setting [16]) were 0.0987, 0.463 and -0.406, respectively. Moreover, the fluorescence slope in assay [6] was -0.4 (inactive); in assay [12], 0.00468 (inactive). In addition, in assay [7], the NADPH fluorescence slope is -7.7e-06 (inactive). Also, the slope in [8] was 0.00282 (inactive). The call in assay [13] was inactive.

Take `Cc1cn2c(-c3ccncc3)nnc2s1`: in assay [1], the cell count is 443. In addition, the inhibition in assay [1] was -7.7% (inactive); in assay [3] it was -73.4% (inactive); in [5] it was 22.3% (inactive); in [9] it was -0.946% (inactive); in assay [10] it was 4.57% (inactive); in assay [11], 19.6% (inactive). The inhibition of aggregation in [2] is 5.7% (inactive). The nuclei count in assay [2] was determined as 88.7%; in assay [3] it was 142%. Further, the z-score in assay [4] (setting [14]) was 1.88; in assay [4] (setting [15]) it was 0.607; in [4] (setting [16]), -1.91. Further, the figures for the fluorescence slope in assay [6] and in assay [12] were -0.491 (inactive) and 0.00508 (inactive), respectively. Also, in [7], the NADPH fluorescence slope is -0.000121 (inactive). For the same compound, in assay [8], the slope is 0.0059 (inactive). Further, in assay [13], the call was inactive.

Take `CCN1CCc2c(C#N)c(N3CCOCC3)nc(NCc3ccccc3)c2C1`: in assay [1], the cell count was 507. In addition, the inhibition is 9.3% (inactive) in assay [1]; -218% (inactive) in assay [3]; -11.5% (inactive) in [5]; 27.4% (inactive) in assay [9]; 10.8% (inactive) in assay [10]; 10.8% (inactive) in assay [11]. The inhibition of aggregation in assay [2] is 4.7% (inactive). Moreover, the nuclei count worked out at 80.7% in [2] and 110% in assay [3]. The results for the z-score in assay [4] (setting [14]), in [4] (setting [15]) and in assay [4] (setting [16]) were 0.377, -1.7 and 2.2, respectively. The fluorescence slope in assay [6] is -0.484 (inactive); in assay [12], 0.00486 (inactive). Further, the NADPH fluorescence slope in [7] is -3.1e-05 (inactive). The slope in assay [8] is 0.00496 (inactive). Also, the outcome in assay [13] was inactive.

Consider `Cc1ccc(S(=O)(=O)NC(=O)NN2CCCCCC2)cc1`, for which the cell count in [1] is 604. Moreover, the inhibition in [1] was -5.1% (inactive); in assay [3] it was -81.9% (inactive); in [5] it was 21.2% (inactive); in assay [9], 6.39% (inactive) and 32.8% (inactive); in assay [10], 9.08% (inactive); in [11] it was 19.5% (inactive). The inhibition of aggregation in assay [2] was 0% (inactive). Moreover, the nuclei count in assay [2] is 99.6%; in [3] it was 122%. Also, the z-score was 0.424 in [4] (setting [14]), 0.978 in assay [4] (setting [15]) and -1.05 in assay [4] (setting [16]). Also, the fluorescence slope in [6] is -0.457 (inactive). Further, in [7], the NADPH fluorescence slope is -5.8e-05 (inactive). For the same compound, the slope in [8] is 0.00471 (inactive).

Take `c1ccc2[nH]c(-c3cscn3)nc2c1`: in assay [1], the cell count came out at 587. The inhibition in assay [1] is 2.5% (inactive); in assay [3] it was -51.2% (inactive); in assay [5] it was 1.38% (inactive); in assay [9], 45% (inactive); in assay [10] it was -40.2% (inactive); in [11], -133% (inactive). For the same compound, the inhibition of aggregation in assay [2] was -29.1% (inactive). Moreover, the nuclei count is 99.7% in assay [2] and 111% in assay [3]. For the same compound, the z-score in [4] (setting [14]) is -1.12; in [4] (setting [15]), -0.0303; in assay [4] (setting [16]), -0.292. In addition, the fluorescence slope in assay [6] was -0.491 (inactive). Also, in assay [7], the NADPH fluorescence slope was -6.5e-05 (inactive). In [8], the slope was 0.00525 (inactive).

With `COc1ccc(N2CCN(c3nc4c(c(=O)[nH]c(=O)n4C)n3CCCc3ccccc3)CC2)cc1`, in [1], the cell count stood at 636. Further, the inhibition in assay [1] is 6.6% (inactive); in assay [3], -69.3% (inactive); in assay [5], 14.7% (inactive); in assay [9] it was 1.13% (inactive); in assay [10], 12.8% (inactive); in assay [11], 18.8% (inactive). The inhibition of aggregation in assay [2] is 2.8% (inactive). In addition, the values for the nuclei count in [2] and in [3] were 100% and 112%, respectively. The z-score is 0.546 in assay [4] (setting [14]), -1.43 in assay [4] (setting [15]) and 0.632 in assay [4] (setting [16]). For the same compound, the fluorescence slope was -0.429 (inactive) in [6] and 0.0059 (inactive) in assay [12]. The NADPH fluorescence slope in assay [7] was -3.7e-05 (inactive). The slope in assay [8] is 0.0083 (inactive). In addition, in assay [13], the compound was called inactive.
